Experiment [1] is described as follows: High-throughput drug toxicity screening in the BPDCN cell line Gen2.2 (AID 1224824; call rule not given here;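 also: cells exposed to compounds for 48 h before reading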). The note with it: Gen2.2 BPDCN cells; at 45.8 µM (top of the series). In a few lines: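 CellTiter-Glo luminescence after 48 h compound exposure of Gen2.2 cells; percent activity set with DMSO as 100% and bortezomib (9.2 uM final) as 0%. Cells seeded at 500 per well, RPMI + 10% FBS, 37 °C.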

A short description of experiment [2]: High-throughput drug toxicity screening in the BPDCN cell line Cal-1 (AID 1224825; call rule not given here). The note with it: Cal-1 BPDCN cell viability, qHTS; at 45.8 µM (top of the series). In a few lines:
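Viability of the BPDCN line Cal-1 is measured as ATP-based luminescence (CellTiter-Glo) following 48 h incubation with compounds. Percent activity uses DMSO-treated wells as 100% and 9.2 uM bortezomib as 0%.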

Experiment [3] is described as follows: qHTS assay for measurement of the activity of small molecule inhibitors on Zika virus induced Caspase-3 activity in human iPSC derived neural progenitor cells (hNPCs) (AID 1224857). Also: % of control where 0% means no effect; nearly all actives have a fitted effect of over 65% in size. In a few lines: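 Values are percent inhibition of virus-induced caspase-3/7 signal, scaled between uninfected cells and ZIKV-infected cells. Infection used 2 FFU/cell for 6 h after 1 h compound exposure.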

Experiment [4] in a line: qHTS assay for measurement of the activity of small molecule inhibitors on Zika virus induced Caspase-3 activity in human astrocytoma cells (AID 1224859).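 Also: plate controls were ZIKV-infected untreated cells for no effect and uninfected cells for full effect.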 In a few lines: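 Compound added 1 h pre-infection; ZIKV 2 FFU/cell on SNB-19 cells, 6 h, 37 C/5% CO2. Caspase-Glo 3/7 luminescence; values as % inhibition of ZIKV-induced caspase activity.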
A short description of experiment [5]: qHTS Screen of the MIPE 4.0 Collection Against Ewings Sarcoma (RDES) (AID 1259252). Also: nearly all actives have a fitted effect of over 35% in size. Also: potency is read from the fitted curve at half-maximal effect. In a few lines:
(§1)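 Compound titrations go onto adherent log-phase cells 4 h after seeding, incubate 48 h at 37C, then CellTiter-Glo luminescence reports viability relative to DMSO and cell-free controls.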

The nature of experiment [6]: qHTS Screen of the MIPE 4.0 Collection Against Ewings Sarcoma (TC71) (AID 1259253). Also: nearly all actives have a fitted effect of over 40% in size. Also: potency is read from the fitted curve at half-maximal effect. In a few lines:
as §1

A short description of experiment [7]: qHTS Screen of the MIPE 4.0 Collection Against Ewings Sarcoma (EW8) (AID 1259255). Also: nearly all actives have a fitted effect of over 35% in size. Also: potency is read from the fitted curve at half-maximal effect.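 As to viability: 100% = DMSO-treated cells and 0% = medium-only wells without cells.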 In a few lines:
as §1

Experiment [8] is described as follows: P-glycoprotein substrates identified in KB-3-1 adenocarcinoma cell line, qHTS therapeutic library screen (AID 1346986). Also: nearly all actives have a fitted effect of over 60% in size. In a few lines:
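72 h cell-killing screen, 500 cells/well, CellTiter-Glo luminescence. Paired lines KB-3-1/KB-8-5-11; P-gp dependence checked by tariquidar co-treatment and HEK-293 MDR-19 versus empty-vector cells.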

Experiment [9] can be described thus: P-glycoprotein substrates identified in KB-8-5-11 adenocarcinoma cell line, qHTS therapeutic library screen (AID 1346987). Also: nearly all actives have a fitted effect of over 65% in size. Also: potency is read from the fitted curve at half-maximal effect. In a few lines: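 Luminescence from CellTiter-Glo, read 5 min after addition, quantified survival of KB-8-5-11 (P-gp-overexpressing) cells exposed to compounds for 72 h. AC50 was derived from concentration-response curves.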
Experiment [10] in a line: qHTS Screen of the MIPE 4.0 Collection Against Ewings Sarcoma (TC32) (AID 1259256). Also: nearly all actives have a fitted effect of over 45% in size. Also: potency is read from the fitted curve at half-maximal effect. In a few lines:
as §1

SMILES strings stand for the structures. Results filed as inconclusive are left out. Active and inactive are the calls of the source. Unless noted, calls follow the shape of the dose curve; as a rule, active = well fitted curve in the direction sought with a large enough effect; inconclusive = small, poorly fitted or top-dose-only effect, or another doubt; inactive = no such curve, though single readings can be large; an effect the other way counts as inactive or inconclusive.

Our source for the cell viability, % of control (lower = more cytotoxic), viability (% of control) and Potency values is PubChem BioAssay (NCATS).

With `O=c1[nH]c2ccccc2n1C1CCN(Cc2ccc(-c3[nH]c4cc5ncnc5cc4nc3-c3ccccc3)cc2)CC1`, the cell viability, % of control (lower = more cytotoxic) in experiment [1] was 4.84%. Also, the viability (% of control) in experiment [2] worked out at 3.61%. The Potency entry in [3], in [4], in [8] and in experiment [9] was “inactive” each time. Moreover, the Potency in experiment [5] was 23.5 µM (active); in experiment [6], 20.9 µM (active); in experiment [7], 18.7 µM (active).
On to `c1cc2c(cc1[C@H]1OC[C@H]3[C@H]1CO[C@H]3c1ccc3c(c1)OCO3)OCO2`, for which the cell viability, % of control (lower = more cytotoxic) in [1] worked out at 197%. In addition, the viability (% of control) in experiment [2] is 91%. In addition, the Potency result in experiment [3], in experiment [4], in [7] and in experiment [9] was “inactive” throughout.
Consider `COC1=C[C@@H]2[C@@H]3Cc4ccc(OC)c(O)c4[C@]2(CCN3C)CC1=O`, for which, in experiment [1], the cell viability, % of control (lower = more cytotoxic) turned out to be 69.4%. The viability (% of control) in experiment [2] was 12.3%. The Potency entry in experiment [3], in experiment [4], in experiment [8] and in experiment [9] was “inactive” throughout. For the same molecule, the values for the Potency in experiment [5], in [6] and in [10] were 4.69 µM (active), 3.32 µM (active) and 2.96 µM (active), respectively.
For `COc1cc([C@@H]2c3cc4c(cc3[C@@H](O)C3COC(=O)C32)OCO4)cc(OC)c1O` (some centres not stated), the cell viability, % of control (lower = more cytotoxic) in experiment [1] came to 6.47%. Besides, the viability (% of control) in [2] is 5.19%. Moreover, the Potency entry in experiment [3] and in experiment [4] was “inactive” in each case. Besides, the Potency in experiment [5] is 0.0235 µM (active); in experiment [6], 0.0418 µM (active); in experiment [7] it was 0.0264 µM (active); in experiment [9], 0.118 µM (active).
`CC=C(C)C(=O)O[C@H]1C(C)=C2[C@@H]3OC(=O)[C@@](C)(O)[C@@]3(O)[C@@H](OC(=O)CCC)C[C@](C)(OC(C)=O)[C@@H]2[C@@H]1OC(=O)CCCCCCC`: in experiment [1], the cell viability, % of control (lower = more cytotoxic) is 12.1%. Also, the viability (% of control) in [2] stood at 2.54%. Further, the Potency result in [3] and in experiment [4] was “inactive” throughout. The Potency is 0.148 µM (active) in experiment [5]; 0.0526 µM (active) in experiment [6]; 0.0935 µM (active) in experiment [7]; 0.0418 µM (active) in experiment [10]; 1.87 µM (active) in experiment [9].
As for `CN1CCN(c2ccc([N+](=O)[O-])c3no[n+]([O-])c23)CC1`, the cell viability, % of control (lower = more cytotoxic) in experiment [1] was determined as 4.61%. Also, the viability (% of control) in experiment [2] stood at 4.53%. The Potency result in experiment [3], in experiment [4], in [8] and in [9] was “inactive” each time. In addition, the Potency in [6] and in experiment [7] was 23.5 µM (active) throughout.
As for `C[C@H]1CCCC=CC2C[C@H](O)C[C@@H]2[C@H](O)C=CC(=O)O1` (some centres not stated), in experiment [1], the cell viability, % of control (lower = more cytotoxic) was 4.51%. For the same molecule, in experiment [2], the viability (% of control) came to 4%. The Potency entry in [3], in experiment [4], in experiment [5], in experiment [6] and in [7] was “inactive” each time. In [9], the Potency was 0.001 µM (active).
For `C[C@]12CC[C@H]3[C@@H](CCC4=CC(=O)CC[C@@]43C)[C@H]1CC[C@H]2O`, in experiment [1], the cell viability, % of control (lower = more cytotoxic) was 83.2%. Besides, in experiment [2], the viability (% of control) is 101%. The Potency entry in experiment [3], in experiment [4], in [5], in experiment [6], in experiment [7] and in [10] was “inactive” throughout. The Potency in experiment [9] is 11.8 µM (active).
Regarding `CC(N[C@H]1C[C@H]1c1ccccc1)c1ccc2c(c1)OCCO2` (some centres not stated), the cell viability, % of control (lower = more cytotoxic) in experiment [1] was 154%. Moreover, in experiment [2], the viability (% of control) is 96.1%. For the same molecule, the Potency entry in [3], in experiment [4] and in experiment [7] was “inactive” throughout.
With `C[C@H]([C@H](O)CCC(C)(C)O)[C@H]1CC[C@@]2(O)C3=CC(=O)[C@@H]4C[C@@H](O)[C@@H](O)C[C@]4(C)[C@@H]3CC[C@]12C`, the cell viability, % of control (lower = more cytotoxic) in [1] came out at 127%. Moreover, the viability (% of control) in experiment [2] worked out at 110%. Further, the Potency entry in experiment [3], in experiment [4], in experiment [5], in experiment [6], in experiment [7] and in experiment [9] was “inactive” in each case.
In the case of `COc1ccc2c(c1)[C@]13CCCCC1C(C2)N(C)CC3` (some centres not stated), the cell viability, % of control (lower = more cytotoxic) in experiment [1] came to 61.8%. Also, the viability (% of control) in experiment [2] stood at 93.4%. In addition, the Potency result in experiment [3], in [4], in experiment [5], in experiment [6], in experiment [7] and in experiment [10] was “inactive” throughout. The Potency result in [9] was “inactive”.
`CC[C@H]1C=CC=CC[C@@H](C)[C@H](O)[C@@](C)(O)C(=O)[C@@H](C)[C@H](O)[C@@H](C)C(=O)[C@@H](C)[C@H](O)[C@@H](C)C=CC(=O)O[C@@H]2[C@@H](C)[C@H](CC1)O[C@]1(CC[C@H](C)[C@H](C[C@@H](C)O)O1)[C@H]2C`: the cell viability, % of control (lower = more cytotoxic) in [1] came to 8.73%. For the same molecule, in experiment [2], the viability (% of control) was 6.39%. Moreover, the Potency entry in experiment [3] and in experiment [4] was “inactive” in each case. In addition, the Potency was 0.0118 µM (active) in experiment [6], 4.69 µM (active) in experiment [7] and 1.05 µM (active) in [9].
`C[C@]12COC(=O)C[C@@H]1CC[C@@H]1[C@H]2CC[C@@]2(C)[C@H]1CC[C@]2(C)O`: the cell viability, % of control (lower = more cytotoxic) in experiment [1] stood at 122%. The viability (% of control) in [2] was determined as 111%. In addition, the Potency result in [3], in experiment [4], in experiment [7], in [10] and in experiment [9] was “inactive” throughout.
As for `Clc1ccccc1C(c1ccccc1)(c1ccccc1)n1cccn1`, the cell viability, % of control (lower = more cytotoxic) in [1] worked out at 108%. Also, the viability (% of control) in experiment [2] is 108%. Also, the Potency result in experiment [3], in experiment [4] and in experiment [9] was “inactive” throughout. Moreover, the Potency was 1.05 µM (active) in [5], 1.05 µM (active) in [6], 1.05 µM (active) in experiment [7] and 0.935 µM (active) in experiment [10].
For `CCCN1CCO[C@@H]2c3cc(O)ccc3OC[C@@H]21`, the cell viability, % of control (lower = more cytotoxic) in experiment [1] was determined as 209%. Further, the viability (% of control) in experiment [2] stood at 16.6%. The Potency entry in experiment [3], in experiment [4], in experiment [5], in experiment [6], in experiment [8] and in [9] was “inactive” each time.
With `CC(O)=C(C#N)C(=O)Nc1cc(Br)ccc1Br`, the cell viability, % of control (lower = more cytotoxic) in experiment [1] turned out to be 79.3%. For the same molecule, in experiment [2], the viability (% of control) stood at 103%. Further, the Potency entry in experiment [3], in experiment [4], in [8] and in [9] was “inactive” in each case. Also, the Potency in experiment [6] was 23.5 µM (active); in [10] it was 20.9 µM (active).
